Screening data from PubChem BioAssay.
Only some compounds are listed: those with a hit (about 4.6% of all), similar ones and a draw of the others.
NLRP3 yeast inh – inhibitors of NALP3 inflammasome in yeast. hit rate 0.39% among 330,000. AID 2825. inhibition, % at 10 µM. Yeast reconstituted NLRP3/ASC/caspase-1, beta-gal luminescence, 24 h;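 active = inhibition of 50% or more; inactive = inhibition below 50%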;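 also: plate controls were induced DMSO wells for no effect and uninduced yeast grown without galactose for full effect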
tim23-1 inh – inhibits growth of tim23-1 mutant yeast | S. cerevisiae tim23-1 growth, BacTiter-Glo luminescence, 24 h | hit rate 1.3% among 330,000 | inhibition, % at 20 µM;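 active = growth inhibition of the mutant yeast at or above 50%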;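 also: temperature-sensitive mutant grown at 25 °C; plate controls were DMSO-treated mutant yeast for no effect and medium wells lacking yeast for full effect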
TIM10 inh – inhibits growth of TIM10 yeast strain; S. cerevisiae TIM10 strain growth, BacTiter-Glo luminescence, 24 h; inhibition, % at 10 µM; hit rate 1.4% among 330,000; AID 463195;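 active = inhibition of 40% or more at the single tested concentration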;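 also: wild-type TIM10 isogenic control strain grown at permissive 25 °C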
SKKanGAS inh – blocks kanamycin growth of S. pyogenes SKKanGAS strain. BacTiter-Glo, 6 h. inhibition, % at 7.5 µM. hit rate 1.3% among 300,000;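 active = mean replicate score, as percent of positive control median, at least 50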;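 also: strain carries kanamycin resistance gene driven by streptokinase promoter and grows in 40 µg/ml kanamycin; loss of luminescence reflects streptokinase promoter inhibition or plain growth inhibition; 0% = median of DMSO wells and 100% = positive control at its reference dose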
tim10-1 inh – growth inhibitors of tim10-1 mutant yeast; S. cerevisiae tim10-1 ts strain growth, BacTiter-Glo, 24 h; inhibition, % at 20 µM; hit rate 2.2% among 330,000; AID 463190;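 active = inhibition of at least 40%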;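 also: mutant grown at 25 °C; 0% = DMSO wells with yeast and 100% = wells holding no yeast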
PfHsp90 yeast 2 – reduces growth (ATP signal) of yeast expressing P. falciparum Hsp90; S. cerevisiae expressing PfHsp90, BacTiter-Glo ATP, 48 h; yeast lacking PDR1 and PDR3 efflux regulators; inhibition, % at 9.4 µM; hit rate 0.32% among 310,000;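 active = every replicate shows inhibition above about 80%, whatever the replicate mean, limit read from the data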;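 also: 0% = DMSO neutral controls and 100% = 20 µM radicicol positive controls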
NALP3 yeast conf – NALP3 inhibition confirmation in yeast. shares compounds with NLRP3 yeast inh. yeast expressing human NALP3, luminescence. inhibition, % at 10 µM. hit rate 81% among 1,300. AID 435006; in the data active = inhibition above about 48%
Casp1 ASC ctr – active in yeast caspase-1-ASC counter-screen for NALP3 inhibitors | shares compounds with NLRP3 yeast inh | yeast expressing Caspase-1-ASC, luminescence counter screen | inhibition, % at 10 µM | hit rate 66% among 1,000
NALP3 yeast rt – yeast NALP3 inhibition, confirmed on retest; shares compounds with NLRP3 yeast inh; yeast expressing human NALP3, luminescence read-out; inhibition, % at 10 µM; hit rate 53% among 1,000; AID 488794
The depositor's hits bear a star; . = not tested or not shown. Rule as the data show it, unless noted: active = inhibition above about 50%; inactive = the rest.

SMILES	NLRP3 yeast inh	tim23-1 inh	TIM10 inh	SKKanGAS inh	tim10-1 inh	PfHsp90 yeast 2	NALP3 yeast conf	Casp1 ASC ctr	NALP3 yeast rt
CCN=C1SC(CC(=O)Nc2sc(C)c(C)c2C(=O)OC)C(=O)N1CC (centres undefined)	55.6*	-0.4	-7.7	6.3	-0.3	22.7	64.3*	63.5*	52.2*
CCOc1cc(C)c(S(=O)(=O)N2CCCC2)cc1C	82.9*	13.5	5.6	5.9	1.4	.	79.6*	90.4*	81.0*
COc1ccc2[nH]c3c(c2c1)CCN1C(=O)C(CC(=O)NCCc2ccccn2)C[C@H](C(=O)N2CCCCC2)[C@@]31C (some centres undefined)	.	24.3	1.5	.	-1.6	3.6	.	.	.
c1ccc(-c2ccc(-c3cn4c(n3)CCC4)cc2)cc1	65.9*	40.7	-119.3	10.6	-20.1	-27.8	68.4*	86.8*	73.5*
COc1ccc(-n2sc3c(c2=S)-c2cc(OC)ccc2NC3(C)C)cc1	14.3	32.9	5.2	23.7	23.2	21.5	.	.	.
O=C(Nc1ccc(Nc2ccccc2)cc1)C(Cl)(Cl)Cl	60.7*	43.0	28.9	5.7	-52.7	11.8	68.0*	.	.
O=C(NNC(=O)c1ccc(Oc2cc(Cl)cc(Cl)c2)o1)c1ccccc1	20.4	18.1	-3.7	-8.0	11.6	-6.3	.	.	.
C=CCc1ccc(OCCn2nnc3ccccc32)c(OC)c1	53.1*	32.6	4.8	0.9	19.7	3.1	63.2*	50.2*	31.0
O=C(O)c1cc(NC(=O)c2cccc(C(=O)Nc3cc(C(=O)O)cc(C(=O)O)c3)c2)cc(C(=O)O)c1	-7.7	-2.7	-0.9	2.6	-8.4	-8.3	.	.	.
CCCc1c(C(=O)N/N=C/c2ccc(OCc3ccccc3)c(OC)c2)nnn1-c1nonc1N	5.4	-10.8	-24.9	13.2	2.1	-6.2	.	.	.
COc1ccc2oc(C(=O)Nc3ccc(S(=O)(=O)N(C)C4CCN(C)CC4)cc3)c(C)c2c1	22.5	25.0	11.2	-0.6	28.0	-18.4	.	.	.
CCCCCCCCCCCCOC(=O)C[N+](C)(C)C	53.6*	19.5	-41.1	113.1*	29.6	.	46.0	59.1*	52.4*
Cc1[nH]cnc1CSCCN	57.6*	11.3	10.4	4.9	2.1	-6.5	69.4*	53.6*	65.2*
Cc1ccc(/C=C2/Sc3ccc(C(=O)NCc4ccccn4)cc3NC2=O)cc1	14.7	4.6	-8.3	-0.9	17.6	5.4	.	.	.
CCN(CC)S(=O)(=O)c1cccc(-c2nc3n(n2)Cc2ccccc2-3)c1	-107.4	16.5	36.6	4.9	29.2	-21.4	-0.4	.	.
C/C(=N\Nc1ncc(Br)cn1)c1cccc([N+](=O)[O-])c1	50.7*	28.8	-1.7	-1.3	13.1	-6.5	61.0*	63.5*	49.2
Cc1nn(-c2ccccc2)c2[nH]c(=O)c(CNCc3ccc4c(c3)OCO4)cc12	-1.6	6.9	1.9	-2.0	3.7	-23.1	.	.	.
Cn1cc(/C(Cc2ccccc2)=N\O)c2ccccc21	56.3*	-1.7	19.9	-8.9	-15.8	13.4	68.2*	37.4	42.0
Cc1ccc(CN2CCSc3sccc3C2=O)cc1	81.2*	16.1	-24.6	14.4	-14.9	20.2	74.3*	89.3*	77.4*
Cc1ccc(C)c(NC(=O)COC(=O)c2cc(=O)c3ccccc3o2)c1	-0.7	-6.0	-7.7	.	-7.9	.	.	.	.
CCc1cccc2c(C(=S)N3CCCC3)c[nH]c12	16.9	26.0	32.6	3.8	32.3	-6.7	.	.	.
CCc1ccc(NC(=O)NCCCN2CCCC2=O)cc1	6.7	12.6	6.3	35.4	5.8	0.7	.	.	.
NCCNC(=O)c1c(O)c2cccc3c2n(c1=O)CCC3	61.0*	41.2	32.5	5.5	-13.8	5.2	75.1*	51.5*	46.1
CCCc1nc(SCc2cccnc2)c2c(=O)n(C)c(=O)n(C)c2n1	53.6*	34.7	-19.4	-8.5	-11.3	14.8	66.3*	57.5*	46.7
O=C1/C(=C/c2cccnc2)SC(=S)N1CCc1ccccc1	50.0*	22.5	-25.5	-2.4	9.1	21.4	13.6	.	.
CCOC(=O)c1sc(=S)n(-c2cc(OC)ccc2OC)c1N	97.5*	16.8	2.5	-11.3	-1.2	-42.3	96.2*	71.1*	56.9*
